# Rows were chosen to be rich in hits. Some 2.4% of all compounds tested hit in one or more screens of this group.
# 12-LOX inh – ALOX12 (human) lipoxygenase inhibition | P18054 | purified 12hLO, xylenol orange hydroperoxide absorbance | Potency, µM (top dose mostly 108 µM), hits mostly inhibitors | 580,000 compounds, 1.1% hits | AID 1671190
#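 Hydroperoxide product was detected by ferrous iron/xylenol orange as the 573 to 405 nm absorbance ratio. Arachidonic acid at 40 uM (final) was turned over for 30 min at room temperature by 150 nM human 12hLO, pH 7.0 Hepes buffer, after 15 min compound preincubation.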
# Rango-impB inh – prevents formation of the Rango-importin beta complex; AID 540263; Q14974; 340,000 compounds, 0.031% hits; Potency, µM (doses to about 92.2 µM); Rango CFP/YFP FRET sensor + importin beta, 45 min; calls by dose curve; also: nearly all actives have a fitted effect of over 15% in size
#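 FRET biosensor (snurportin 1 IBB flanked by EYFP and cerulean), 50 nM, with compound 5 min, then 0.125 microM importin beta in PBS, 1 mM DTT, 0.02% Tween-20, 0.1% BSA. CFP/YFP ratio read after 45 min at room temperature; pre-read flags interference.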
# TSG101-PTAP inh – blocks PTAP/TSG101 interaction to inhibit HIV-1 budding | Potency, µM (highest dose often 115 µM), most hits filed as inhibitors | 340,000 tested, under 10 active | Fluorescence polarization, FITC-PTAP peptide / Tsg101 binding | AID 493005; active = well fitted inhibition curve with a large enough effect in the main read-out, with a control signal flat, not every such curve was filed as active; inconclusive = small, poorly fitted or top-dose-only effect, or effect the other way, or a change in a side signal; inactive = no such curve, though single readings can be large or run the other way
#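 Fluorescence polarization binding of Tsg101 binding domain (10 uM final) to FITC-labeled PTAP peptide (50 nM final) in HEPES pH 7.5 buffer with NaCl, Tween 20, EDTA, TCEP. Compounds added before peptide; binding 20 min at RT.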
# ClpP mod – qHTS Assay for Activators of ClpP. 340,000 compounds, 1.9% hits. ATP-dependent Clp protease proteolytic subunit (Bacillus subtilis (strain 168)), P80244. purified B. subtilis ClpP, FRET peptide cleavage, 20 min. Potency, µM (doses to about 57.5 µM). AID 651965, 2013; active = well fitted falling curve with a large enough effect; inconclusive = small, poorly fitted or top-dose-only effect; inactive = no such curve, though single readings can be large or run the other way; also: the source files actives as falling curves though it sought activators and does not explain the sign; nearly all actives have a fitted effect of over 65% in size
# Target sequence (P80244 whole entry, looked up): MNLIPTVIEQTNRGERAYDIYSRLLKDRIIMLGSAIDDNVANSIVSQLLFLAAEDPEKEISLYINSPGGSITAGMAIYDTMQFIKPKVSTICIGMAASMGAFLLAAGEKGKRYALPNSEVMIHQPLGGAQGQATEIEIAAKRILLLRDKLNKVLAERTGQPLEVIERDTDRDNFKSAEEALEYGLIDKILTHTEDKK
#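 FRET quenching reversal measured ClpP activation: 10 microg/mL B. subtilis ClpP at pH 8 with the FRET-FV decapeptide, read at 430 nm after 320 nm excitation. The 20-min minus 0-min signal was scaled between DMSO/no-enzyme wells and ADEP (5.8 microM final).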
# TDP1 block – TDP1 (human) enzyme inhibition; AID 485290; Q9NUW8; recombinant TDP1, AlphaScreen DNA substrate cleavage; Potency, µM (titrated, usually from 130 µM), hits mostly inhibitors; 350,000 compounds, 0.28% hits; also: nearly all actives have a fitted effect of over 40% in size
#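 Enzyme-compound mixtures sat 15 min at room temperature, followed by a 5 min reaction with 15 nM final substrate and 10 min with AlphaScreen beads. Recombinant human Tdp1 was used at 1 nM final.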
# Rango release inh – inhibition of RanGTP-driven Rango-importin beta dissociation; O95149+P62826; Biochemical FRET Rango-importin beta, RanGTP-induced dissociation; Potency, µM (titrated, usually from 46.1 µM); 340,000 compounds, 0.071% hits; calls by dose curve; also: nearly all actives have a fitted effect of over 45% in size
#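 Compounds preincubate 5 min with complex of recombinant Rango and importin beta in PBS with 1 mM DTT. Ran (0.6 uM) loaded with 2 mM GTP plus 0.2 uM RCC1 starts dissociation; FRET is recorded 45 min later.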
# A number is an active result; - = inactive; ? = inconclusive; . = no result shown; ! = not active in a repeat; [ ] = dose if it differs, or a comment. Unless noted, calls follow the shape of the dose curve; as a rule, active = well fitted curve in the direction sought with a large enough effect; inconclusive = small, poorly fitted or top-dose-only effect, or another doubt; inactive = no such curve, though single readings can be large; an effect the other way counts as inactive or inconclusive.
SMILES,12-LOX inh,Rango-impB inh,TSG101-PTAP inh,ClpP mod,TDP1 block,Rango release inh
O=S(=O)(c1ccc(=S)[nH]c1)N1CCCCC1,-,?,-,-,-,-
CN(C)CCCn1c(=S)[nH]c2ccccc2c1=O,-,-,-,.,-,-
NC1(C(=O)O)CCC1,1.41µM!,.,.,.,-,.
CC1(CCc2ccccc2)NC(=S)N(c2ccccc2)N1 (stereo unspecified),1µM,-,-,-,-,-
OCCN(CCO)CC(O)COc1ccc2c(c1)OCO2 (stereo unspecified),-,-,-,-,-,-
Cc1ccccc1S(=O)(=O)N1CCC(c2noc(-c3cccnc3)n2)C1 (stereo unspecified),-,.,.,.,.,.
CC(C)(C)C(=O)C(Cc1ccc(C#N)cc1)C(=O)C(C)(C)C,-,.,.,.,.,.
COc1cc(OC)c2c(-c3cccc(-c4cccc(C)c4)c3)cc(=O)oc2c1,-,-,-,22µM,-,-
COc1ccc2oc(C(=O)OCC(=O)N3CCCCC3)c(C)c2c1,-,-,-,.,-,-
O=C(Nc1ccc(F)cc1F)N1CCOc2ccc(CN3CCc4ccccc4C3)cc2C1,-,.,.,.,.,.
CC(NC(=O)c1cc(-c2ccccn2)nc2ccccc12)c1ccccc1 (stereo unspecified),-,.,.,.,.,.
CN(C)C(CNC(=O)CCc1nc2sc3c(c2c(=O)[nH]1)CCCC3)c1ccccc1 (stereo unspecified),-,-,-,28µM,.,-
COc1nccc(N2CCC(CC(=O)NCc3cccs3)CC2)n1,-,.,.,.,.,.
O=S(=O)(c1ccc(-c2cnc(C3CC3)o2)cc1)N1CCN(c2ccccc2F)CC1,-,.,.,28.2µM,-,.
Cc1nn2c(c1-c1ccnn1C(C)C)N(Cc1ccc(C(=O)O)s1)CCC2,28µM,.,.,.,.,.
COc1cc(C2NC(=S)NC(c3ccccc3)=C2C(C)=O)cc(Cl)c1OCC(=O)O (stereo unspecified),?,-,-,-,-,-
CCC(CO)Oc1cc(NC(=O)c2ccccc2F)c2ncn(C(C)C)c2c1 (stereo unspecified),28.2µM,?,-,-,.,-
CCn1c(Cc2ccccc2)nnc1SC(C)c1nc2ccccc2c(=O)[nH]1 (stereo unspecified),-,.,.,.,.,.
COc1ccccc1-c1c(C)oc2c(CN3CCOCC3)c(O)ccc2c1=O,-,-,-,-,.,-
COc1ccc2oc(C(=O)OCC(=O)N3CCCC(C)C3)c(C)c2c1 (stereo unspecified),-,-,-,14µM,.,-
CCN(Cc1ccco1)C(=O)c1cc2cc(Br)ccc2[nH]1,18µM,.,.,.,.,.
S=c1[nH]nc(-c2cc(-c3ccccc3)n[nH]2)n1/N=C/c1ccc(Cl)c(Cl)c1,?,-,-,.,79µM,-
COCCn1c(-c2ccc(SC)cc2)nc2c1c(=O)[nH]c(=O)n2CC(C)C,-,-,-,.,-,-
CCOC(=O)c1ccccc1NC(=O)COC(=O)CCC1CCCC1,-,-,-,-,50µM,-
CC(C)N1CCC(NC(=O)C2CC2)CC1,-,.,.,.,.,.
SMILES,12-LOX inh,Rango-impB inh,TSG101-PTAP inh,ClpP mod,TDP1 block,Rango release inh
O=C(Nc1nc2c(F)cccc2s1)C1CC1,-,-,-,-,.,-
COCCCNC(=O)/C(C#N)=C/c1c(N2CCN(c3ccc(OC)cc3)CC2)nc2c(C)cccn2c1=O,-,?,-,-,.,4.61µM
Cc1ccc(C)c(S(=O)(=O)N2C[C@@H](F)C[C@H]2C(=O)N2CCCCC2)c1,-,.,.,.,.,.
Cc1cc(C(=O)O)sc1-c1ccc(C(C)(C)C)cc1,-,.,.,.,.,.
O=Cc1ccccc1-n1cccn1,-,-,-,.,-,-
Cc1ccc(-c2cc(C(=O)NCc3ccco3)c3cccc(C)c3n2)cc1,-,.,.,.,.,.
CCOc1ccc(C(c2c(C)[nH]n(-c3ccccc3)c2=O)c2c(C)[nH]n(-c3ccccc3)c2=O)cc1OC,50µM,.,.,-,.,.
O=c1c2ccccc2[nH]c(=S)n1CCc1ccccc1,-,-,-,7.1µM,-,-
O=S(=O)(N[C@@H]1C[C@H](Cn2cc(-c3cccnc3)nn2)[C@@H](O)[C@H]1O)c1ccccc1,20µM,.,.,.,.,.
CN1CC(=O)N(C2CCC2)Cc2c(NCC3CC3)ncnc21,-[6.33 µM],.,.,.,.,.
